SMILES strings stand for the structures. Hit rate of the full screen: of about 39,000 compounds, about 1,500 (3.8%) were called active. The full list was thinned out, with actives kept by preference.

The experiment deals with HSkMC (human skeletal muscle cells). Description: cytotoxicity call (relative viability < 0.9). Conditions: 10 µM.
In the case of `Cc1noc(C)c1NC(=O)Nc1ccc2c(c1)C(=O)N([C@H](C)CO)C[C@H](C)[C@H](CN(C)S(=O)(=O)c1cccs1)OCCCC[C@H](C)O2`, the cytotoxicity call is “inactive”.

As to `COc1ccccc1S(=O)(=O)N[C@H]1CC[C@H](CCNC(=O)C2CC2)O[C@H]1CO`, the cytotoxicity call is “inactive”.

On to `C[C@@H]1CCCCO[C@@H](CN(C)CC2CCCCC2)[C@@H](C)CN([C@H](C)CO)C(=O)c2cc(NC(=O)Nc3ccc4c(c3)OCO4)ccc2O1`, for which the cytotoxicity call was “inactive”.

As for `O=C(C[C@H]1CC[C@H]2[C@@H](COC[C@@H](O)CN2C(=O)c2ccc3c(c2)OCO3)O1)NCCN1CCCC1`, the cytotoxicity call was “inactive”.

For the compound `C[C@@H]1CN([C@@H](C)CO)C(=O)c2cc(NS(C)(=O)=O)ccc2O[C@@H]1CN(C)Cc1ccc(C(=O)Nc2ccccc2N)cc1`, the cytotoxicity call was “inactive”.

For `C[C@H]1CN([C@@H](C)CO)C(=O)c2cc(NC(=O)Nc3ccc(F)cc3)ccc2O[C@@H]1CN(C)C(=O)Nc1cccc2ccccc12`, the cytotoxicity call was “inactive”.

As to `COc1cc(C(=O)N2CCC(N3CCN(C)CC3)CC2)ccc1Nc1ncc2c(n1)N(C)c1ccccc1C(=O)N2C`, the cytotoxicity call is “inactive”.

Regarding `Cc1noc(C)c1NC(=O)Nc1ccc2c(c1)C(=O)N([C@H](C)CO)C[C@@H](C)[C@H](CN(C)Cc1ccc(Cl)c(Cl)c1)OCCCC[C@@H](C)O2`, the cytotoxicity call is “inactive”.

As to `C[C@@H]1CCCCO[C@H](CN(C)Cc2ccc(C(F)(F)F)cc2)[C@H](C)CN([C@@H](C)CO)C(=O)c2cc(NC(=O)Cc3ccccc3)ccc2O1`, the cytotoxicity call was “inactive”.

For `C[C@@H]1CN([C@H](C)CO)C(=O)c2cc(NC(=O)Nc3ccc(C(F)(F)F)cc3)ccc2O[C@@H](C)CCCCO[C@H]1CN(C)C(=O)Nc1ccc(F)cc1`, the cytotoxicity call was “inactive”.

`Cn1c(CN)nc2ccccc2c1=O`: the cytotoxicity call was “inactive”.

Regarding `CC(C)NC(=O)N(C)C[C@@H]1Oc2ccc(NC(=O)Cc3ccccc3)cc2C(=O)N([C@@H](C)CO)C[C@@H]1C`, the cytotoxicity call was “inactive”.

Consider `CC1CCC2(OC1)OC1CC3C4CC=C5CC(O)CCC5(C)C4CCC3(C)C1C2C` (stereo unspecified), for which the cytotoxicity call is “inactive”.

Consider `Nc1nc(F)nc2c1ncn2[C@@H]1O[C@H](COP(=O)(O)O)[C@@H](O)[C@@H]1O`, for which the cytotoxicity call was “inactive”.

As to `C[C@@H]1CN([C@H](C)CO)C(=O)c2cc(NC(=O)Nc3ccc(C(F)(F)F)cc3)ccc2O[C@H]1CN(C)Cc1ccc(-c2ccccc2)cc1`, the cytotoxicity call is “active”.

For the compound `C[C@@H]1CN([C@@H](C)CO)C(=O)Cc2cc(NC(=O)Nc3ccc(C(F)(F)F)cc3)ccc2O[C@H]1CN(C)Cc1ccc(C(F)(F)F)cc1`, the cytotoxicity call was “active”.

Turning to `Cc1ccc(S(=O)(=O)Nc2ccc3c(c2)C(=O)N([C@H](C)CO)C[C@@H](C)[C@H](CN(C)Cc2ccc(-c4ccccc4)cc2)O3)cc1`, the cytotoxicity call is “inactive”.

For `O=C(C[C@@H]1CC[C@H]2[C@@H](COC[C@@H](O)CN2S(=O)(=O)c2ccccc2)O1)NCCN1CCCC1`, the cytotoxicity call is “inactive”.

With `O=C(c1cccnc1)N1C[C@H]2[C@@H](c3ccccc31)[C@@H](CO)N2C(=O)CN1CCOCC1`, the cytotoxicity call was “inactive”.

Regarding `O=C(CCCCCCC(=O)Nc1ccc([C@H]2C[C@H](c3ccccc3)O[C@H](c3ccc(Oc4ccccc4)cc3)O2)cc1)NO`, the cytotoxicity call was “active”.

Take `C[C@H]1CN([C@@H](C)CO)C(=O)Cc2cc(NS(C)(=O)=O)ccc2O[C@@H]1CN(C)Cc1ccc(C(F)(F)F)cc1`: the cytotoxicity call is “inactive”.

`O=C(C[C@@H]1CC[C@H]2[C@@H](COC[C@H](O)CN2C(=O)c2ccncc2)O1)NC1CCC1`: the cytotoxicity call was “inactive”.

In the case of `Nc1c2c(nc3ccccc13)CCCC2`, the cytotoxicity call is “inactive”.

For `C[C@H](CO)N1C[C@H](C)[C@H](CN(C)Cc2cccc(C(F)(F)F)c2)Oc2ncc(-c3ccccc3)cc2C1=O`, the cytotoxicity call was “inactive”.

For the compound `O=C1Nc2ccc(I)cc2C1=Cc1cc(Br)c(O)c(Br)c1`, the cytotoxicity call was “active”.

Turning to `C[C@H](CO)N1C[C@H](C)[C@H](CN(C)Cc2ccccc2)OCCCC[C@H](C)Oc2ccc(NC(=O)Nc3ccc(F)cc3)cc2C1=O`, the cytotoxicity call is “inactive”.

On to `CC1CC2C3CCC4=CC(=O)C=CC4(C)C3(Cl)C(O)CC2(C)C1(OC(=O)c1ccco1)C(=O)CCl` (stereo unspecified), for which the cytotoxicity call was “active”.

On to `Cl.Cl.N=C(NCCCCCCNC(=N)NC(=N)Nc1ccc(Cl)cc1)NC(=N)Nc1ccc(Cl)cc1`, for which the cytotoxicity call is “active”.

Take `C[C@@H]1CN([C@@H](C)CO)C(=O)c2cc(NS(=O)(=O)c3ccc(F)cc3)ccc2O[C@@H](C)CCCCO[C@H]1CN(C)Cc1ccc(C(=O)O)cc1`: the cytotoxicity call is “inactive”.

As for `Cc1ccc(S(=O)(=O)N(C)C[C@H]2Oc3ccc(NC(=O)Nc4cccc5ccccc45)cc3C(=O)N([C@H](C)CO)C[C@@H]2C)cc1`, the cytotoxicity call is “inactive”.

Consider `Cc1ccc(S(=O)(=O)Nc2ccc3c(c2)C(=O)N([C@@H](C)CO)C[C@H](C)[C@H](CN(C)Cc2ccc(C(=O)O)cc2)OCCCC[C@@H](C)O3)cc1`, for which the cytotoxicity call is “inactive”.

For `C[C@@H]1CN([C@H](C)CO)C(=O)c2cc(NC(=O)Nc3ccc(C(F)(F)F)cc3)ccc2O[C@@H](C)CCCCO[C@@H]1CN(C)Cc1ccc2c(c1)OCO2`, the cytotoxicity call is “active”.

In the case of `C[C@@H]1CCCCO[C@H](CN(C)Cc2ccc(C(F)(F)F)cc2)[C@H](C)CN([C@H](C)CO)C(=O)c2cc(NS(=O)(=O)c3cccs3)ccc2O1`, the cytotoxicity call was “inactive”.

With `C[C@H]1CN([C@@H](C)CO)C(=O)c2cccc(NC(=O)Nc3ccc4c(c3)OCO4)c2O[C@@H]1CN(C)C(=O)Nc1ccc(C(F)(F)F)cc1`, the cytotoxicity call is “inactive”.

Turning to `C[C@@H]1CN([C@@H](C)CO)C(=O)Cc2cc(NC(=O)Nc3ccc(C(F)(F)F)cc3)ccc2O[C@@H]1CN(C)Cc1ccncc1`, the cytotoxicity call was “inactive”.

In the case of `O=C1N[C@@H](c2ccccc2)COCc2cn(nn2)CC[C@H](Cc2ccc(C(F)(F)F)cc2)C(=O)N[C@@H](c2ccccc2)COCc2cn(nn2)CC[C@@H]1Cc1ccc(C(F)(F)F)cc1`, the cytotoxicity call is “inactive”.

`C[C@@H]1CN([C@@H](C)CO)C(=O)c2cc(NC(=O)Nc3ccc(C(F)(F)F)cc3)ccc2O[C@@H](C)CCCCO[C@H]1CN(C)Cc1ccccc1`: the cytotoxicity call was “active”.

In the case of `COc1ccc(NC(=O)Nc2ccc3c(c2)C(=O)N([C@H](C)CO)C[C@@H](C)[C@H](CN(C)C(=O)Nc2cccc4ccccc24)O3)cc1`, the cytotoxicity call was “inactive”.

For `COc1ccc(CN(C)C[C@H]2OCCCC[C@H](C)Oc3ccc(NS(=O)(=O)c4cccs4)cc3C(=O)N([C@@H](C)CO)C[C@@H]2C)cc1`, the cytotoxicity call was “inactive”.

For the compound `Cc1noc(C)c1NC(=O)Nc1ccc2c(c1)C(=O)N([C@H](C)CO)C[C@H](C)[C@H](CN(C)Cc1ccc3c(c1)OCO3)OCCCC[C@H](C)O2`, the cytotoxicity call was “inactive”.

For `C[C@@H]1CN([C@@H](C)CO)C(=O)c2cccc(NC(=O)Nc3cccc4ccccc34)c2O[C@H]1CN(C)C(=O)Nc1cccc2ccccc12`, the cytotoxicity call was “inactive”.

For `Cc1ccc(S(=O)(=O)Nc2ccc3c(c2)C(=O)N([C@@H](C)CO)C[C@@H](C)[C@@H](CN(C)C(=O)c2ccccc2)OCCCC[C@@H](C)O3)cc1`, the cytotoxicity call is “inactive”.

Turning to `C[C@@H]1CCCCO[C@H](CN(C)Cc2ccccc2)[C@@H](C)CN([C@@H](C)CO)C(=O)c2cc(NC(=O)Nc3ccc(C(F)(F)F)cc3)ccc2O1`, the cytotoxicity call was “active”.

In the case of `O=C(C[C@H]1C[C@@H]2c3cc(NS(=O)(=O)c4ccc(F)cc4)ccc3O[C@@H]2[C@H](CO)O1)NCc1cccnc1`, the cytotoxicity call was “inactive”.

For the compound `O=C(C[C@@H]1CC[C@H]2[C@@H](COC[C@@H](O)CN2S(=O)(=O)c2cccc(Cl)c2)O1)NCCCN1CCOCC1`, the cytotoxicity call was “inactive”.

Consider `CCCC(=O)Nc1ccc2c(c1)C(=O)N(C)C[C@H](OC)[C@@H](C)CN(S(=O)(=O)c1cn(C)cn1)[C@@H](C)CO2`, for which the cytotoxicity call is “inactive”.

As for `Cc1cccnc1[C@@H](NC(=O)C1CCN(CCOc2ccc(Cl)cc2Cl)CC1)c1ccc(Cl)cc1`, the cytotoxicity call was “inactive”.

For the compound `C[C@H](CO)N1C[C@H](C)[C@H](CN(C)C(=O)Nc2ccccc2)Oc2ccc(NC(=O)Nc3ccc(C(F)(F)F)cc3)cc2CC1=O`, the cytotoxicity call was “inactive”.

In the case of `C[C@H](CO)N1C[C@H](C)[C@@H](CN(C)Cc2ccc(Oc3ccccc3)cc2)Oc2ccc(NS(=O)(=O)c3ccccc3)cc2CC1=O`, the cytotoxicity call was “inactive”.

Take `CN1C(=O)c2cc(NS(C)(=O)=O)ccc2OC[C@H]2O[C@@H](CC(=O)N3CCOCC3)CC[C@@H]21`: the cytotoxicity call is “inactive”.

Regarding `O=C(O)c1ccc(CCO)s1`, the cytotoxicity call is “inactive”.

Consider `COc1ccc(S(=O)(=O)Nc2ccc3c(c2)CC(=O)N([C@@H](C)CO)C[C@@H](C)[C@@H](CN(C)Cc2ccc(Cl)c(Cl)c2)O3)cc1`, for which the cytotoxicity call is “active”.

Regarding `C[C@H](CO)N1C[C@H](C)[C@H](CN(C)C(=O)Nc2ccccc2)OCCCC[C@H](C)Oc2ccc(NS(=O)(=O)c3ccc(Cl)cc3)cc2C1=O`, the cytotoxicity call was “inactive”.

`C[C@@H]1CN([C@H](C)CO)C(=O)c2cccc(NC(=O)Nc3ccc(C(F)(F)F)cc3)c2O[C@@H]1CN(C)Cc1ccc(C(F)(F)F)cc1`: the cytotoxicity call is “active”.

With `COc1ccc(S(=O)(=O)Nc2ccc3c(c2)CC(=O)N([C@@H](C)CO)C[C@H](C)[C@@H](CN(C)S(=O)(=O)c2ccc(OC)cc2)O3)cc1`, the cytotoxicity call is “inactive”.

As to `CC(C)NC(=O)N(C)C[C@@H]1Oc2ccc(NS(=O)(=O)c3ccccc3)cc2CC(=O)N([C@@H](C)CO)C[C@@H]1C`, the cytotoxicity call is “inactive”.

Consider `C[C@H](CO)N1C[C@H](C)[C@@H](CN(C)CC2CCCCC2)OCCCC[C@H](C)Oc2ccc(NC(=O)Nc3ccc4c(c3)OCO4)cc2C1=O`, for which the cytotoxicity call is “inactive”.

For the compound `CCCNC(=O)N1C[C@@H](O)COC[C@H]2O[C@H](CC(=O)NCc3ccncn3)CC[C@@H]21`, the cytotoxicity call was “inactive”.

In the case of `C[C@@H]1CN([C@H](C)CO)C(=O)c2cc(NS(=O)(=O)c3ccc(Cl)cc3)ccc2O[C@@H](C)CCCCO[C@@H]1CN(C)C(=O)Cc1ccccc1`, the cytotoxicity call is “inactive”.

On to `CCN1CCN(C2=C(NS(=O)(=O)c3ccc(Br)cc3)C(=O)c3ccccc3C2=O)CC1`, for which the cytotoxicity call is “inactive”.

Consider `CC(C=CC=C(C)C=CC(=O)C1(C)CC(O)CC1(C)C)=CC=CC=C(C)C=CC=C(C)C=CC1=C(C)CC(O)CC1(C)C` (stereo unspecified), for which the cytotoxicity call was “inactive”.

For the compound `CC(C)NC(=O)N(C)C[C@H]1OCCCC[C@H](C)Oc2ccc(NS(C)(=O)=O)cc2C(=O)N([C@@H](C)CO)C[C@@H]1C`, the cytotoxicity call was “inactive”.

Regarding `Cc1noc(C)c1NC(=O)Nc1ccc2c(c1)C(=O)N([C@H](C)CO)C[C@@H](C)[C@@H](CN(C)Cc1ccc(Oc3ccccc3)cc1)O2`, the cytotoxicity call was “inactive”.

With `COc1cccc(C#Cc2ccc([C@H]3[C@H]4CN(S(=O)(=O)c5ccccc5C)CC(=O)N4[C@H]3CO)cc2)c1`, the cytotoxicity call is “inactive”.

Consider `Cc1cnc(Nc2ccc(F)cc2Cl)nc1-c1c[nH]c(C(=O)N[C@H](CO)c2cccc(Cl)c2)c1`, for which the cytotoxicity call is “active”.

In the case of `C[C@H]1CN([C@@H](C)CO)C(=O)c2cc(NC(=O)Cc3cn(C)c4ccccc34)ccc2O[C@H]1CN(C)Cc1ccc(C(=O)Nc2ccccc2N)cc1`, the cytotoxicity call was “inactive”.

For the origin of these results see the antibiotic and cytotoxicity screens of Wong et al. (2023).
